Reference: PubChem BioAssay (Tox21)
Results filed as inconclusive are left out. Values without a mark were called inactive. Calls come from the whole dose curve.

Test: p53 small molecule agonists, cell-based qHTS assay with rat liver microsomes: qHTS cell viability counter screen (AID 1963580); note: nearly all actives have a fitted effect of over 45% in size
Settings: p53RE-bla HCT-116 + rat microsomes, ATP viability, 16 h; series mostly up to 66 µM; activity change, negative = cytotoxicity: at the top concentration
Source text: National Center for Advancing Translational Sciences [NCATS]
Division of Preclinical Innovation [DPI]
U.S. Environmental Protection Agency [EPA]
National Institutes of Environmental Health Sciences [NIEHS]
National Toxicology Program [NTP]
U.S. Food and Drug Administration [FDA]
p53, a tumor suppressor protein, is activated following cellular insult, including DNA damage and other cellular stresses. The activation of p53 regulates cell fate by inducing DNA repair, cell cycle arrest, apoptosis, or cellular senescence. The activation of p53, therefore, is a good indicator of DNA damage and other cellular stresses. The CellSensor p53RE-bla HCT-116 cell line contains a stably integrated beta-lactamase reporter gene under control of the p53 response elements. The activation of the reporter gene under culture conditions can be detected by fluorescence intensity. This cell line was used to screen the Tox21 10K compound library in the condition of presence of rat liver microsomes and to identify agonists that activate the p53 signaling pathway after in vitro metabolic activation (Ooka et al., Archive of Toxicology 96:1975-1987, 2022). The cytotoxicity of the Tox21 compound library against the p53 RE-bla HCT-116 cell line was tested in parallel by measuring the intra cellular ATP content in the same wells.
Tox21 Assay Protocol Summary:
The p53RE-bla cells were dispensed at 4,000cells/3ul/well in 1536-well black-clear bottom plates. After the assay plates were incubated at 37 C, 5% CO2 incubator for 5 hours, 23 nL of compounds dissolved in DMSO, positive controls or DMSO only was transferred to the assay plate. Following compound addition, 3 uL of rat liver microsomes (Molecular Toxicology, Boone, NC) at final concentration of 0.5 mg/mL and 1uL of B-Nicotinamide adenine dinucleotide 2'-phosphate (NADPH) at final concentration of 0.5 mg/mL were transferred to the assay plate. The plates were incubated at 37 C for 16 hours. 1 uL of LiveBLAzer detection mixture was added to each well and the plates were incubated at room temperature in the dark for 2 h. Fluorescence intensity at 460 and 530 nm emission and 405 nm excitation were measured by an Envision plate reader. For cell viability readout that measures cytotoxicity, 4 ul/well of CellTiter-Glo reagent was added into the assay plates using a Flying Reagent Dispenser. After 30 min incubation at room temperature, the luminescence intensity in the plates was measured using a ViewLux plate reader.
% is set by controls: 0 for no effect and ±100 for the full control effect.

| SMILES | activity change, negative = cytotoxicity |
| --- | --- |
| C[C@H](N)[C@H](O)c1cccc(O)c1 | -0.663% [at 30.3 µM] |
| BrCCCCCBr | 4.23% |
| CCOC(=O)N1CCC(n2c(=O)[nH]c3cc(Cl)ccc32)CC1 | 7.45% [at 30.3 µM] |
| CC(C)NCC(O)COc1ccc(COCCOC(C)C)cc1 (stereo not given) | -1.73% [at 30.3 µM] |
| Nc1ccc(C(=O)OCC(O)CO)cc1 (stereo not given) | 1.48% [at 30.3 µM] |
| CCCCCCCC/C=C\CCCCCCCCCCCC(=O)O | -2.35% |
| OCCN(CCO)c1cccc(Cl)c1 | -2.97% |
| CCCCCCC(O)CCCCCCCCCCC(=O)OC (stereo not given) | 7.43% |
| CCOC(=O)COC(=O)c1ccccc1C(=O)OCC | 5.15% |
| CC1CCCO1 (stereo not given) | 1.12% |
| O=C(CS)Nc1ccccc1 | -13.1% [at 30.3 µM] |
| COc1cc(NS(=O)(=O)c2ccc(N)cc2)nc(OC)n1 | 5.8% [at 30.3 µM] |
| CCC(=O)Oc1ccc2c(c1)CC[C@@H]1[C@@H]2CC[C@@]2(C)[C@H]1C[C@@H](OC(=O)CC)[C@@H]2OC(=O)CC | -9.8% [at 30.3 µM] |
| CCOC(=O)CC | 11.6% |
| O=C(O)c1cc(Cl)cc(Cl)c1 | 1.29% |
| CC(C)c1ccc2oc3nc(N)c(C(=O)O)cc3c(=O)c2c1 | -19% [at 30.3 µM] |
| CCOCC(O)COc1ccc(NC(=O)CC[S+](C)C)cc1 (stereo not given) | 0.455% [at 30.3 µM] |
| O=C(OCC(COC(=O)c1ccccc1)(COC(=O)c1ccccc1)COC(=O)c1ccccc1)c1ccccc1 | 0% |
| Cc1ncc([N+](=O)[O-])n1CC(C)O (stereo not given) | -1.1% [at 30.3 µM] |
| O=C(CCN1CCN2CCCC2C1)N1c2ccccc2Sc2ccc(Cl)cc21 (stereo not given) | 2.61% [at 13.5 µM] |

| SMILES | activity change, negative = cytotoxicity |
| --- | --- |
| CCCCC(CC)COC(=O)c1ccccc1O (stereo not given) | 2.18% [at 30.3 µM] |
| CN[C@@H]1[C@H](O)[C@H](NC)[C@H]2O[C@@]3(O)C(=O)C[C@@H](C)O[C@H]3O[C@@H]2[C@H]1O | -3.59% [at 30.3 µM] |
| CCCCCCCC[Si](OCC)(OCC)OCC | 6.79% |
| CNC(=O)c1cc(Oc2ccc(NC(=O)Nc3ccc(Cl)c(C(F)(F)F)c3)cc2)ccn1 | 26.5% [at 30.3 µM] |
| O=C(c1ccccc1)c1ccc2n1CCC2C(=O)O (stereo not given) | -4.2% [at 30.3 µM] |
| COC(=O)N/N=C/c1c[n+]([O-])c2ccccc2[n+]1[O-] | 0.554% [at 30.3 µM] |
| C[C@@H]1CN(c2c(F)c(N)c3c(=O)c(C(=O)O)cn(C4CC4)c3c2F)C[C@H](C)N1 | 3.67% [at 13.5 µM] |
| COc1c(Br)cc(Br)c(C)c1Br | 0.808% |
| CCCCCCCCCOC(=O)c1ccc(O)cc1 | -20.4% |
| COc1cc(C(=O)NS(=O)(=O)c2ccccc2C)ccc1Cc1cn(C)c2ccc(NC(=O)OC3CCCC3)cc12 | -1.67% [at 30.3 µM] |
| C[Si](NC1CCCCC1)(NC1CCCCC1)NC1CCCCC1 | 7.71% |
| CC1=C2[C@@H]([C@H](C)CC[C@H]2/C=C(\C)C(=O)O)[C@H](O)C1 | 4.31% |
| COCCOCC(OC)OC | 0.102% [at 30.3 µM] |
| CC/C=C\CC/C=C/C(OCC)OCC | 5.08% |
| C[C@@H]1C[C@H]2[C@@H]3CCC4=CC(=O)C=C[C@]4(C)[C@@]3(F)[C@@H](O)C[C@]2(C)[C@@]1(O)C(=O)COP(=O)(O)O | -0.452% |
| CN=C(NC#N)Nc1ccc(C2=NNC(=O)CC2C)cc1 (stereo not given) | -1.06% [at 30.3 µM] |
| CC1=CCC2C(C1)C2(C)C (stereo not given) | -2.76% |
| CC(=O)NC(=O)c1ccccc1O | 4.99% [at 30.3 µM] |
| CCCc1nc2c(C)cc(-c3nc4ccccc4n3C)cc2n1Cc1ccc(-c2ccccc2C(=O)O)cc1 | -2.02% [at 30.3 µM] |
| CCCCCC(=O)OCC | -3.55% |
